We go through 13 compounds from article PMC7826789 (International Journal of Molecular Sciences, 2021).

The subject of the first test is CLK1.
Consider `CCOc1ccc2c(-c3ccnc(Nc4cccc(C(F)(F)F)c4)n3)cnn2n1` [GW811761X], for which the Kinases covered result is “CLK1”.
On the same count and under the same terms, in the case of `CC(C)C(=O)N[C@@H]1CCN(C(=O)Nc2nc3c(s2)-c2nc(-c4ccccc4Cl)ncc2CC3)C1` [BI00047804] it was “CLK1”.
Turning to `CCCNC(=O)c1ccc(Nc2ncc(C(F)(F)F)c(Nc3ccccc3C(C)=O)n2)c(Br)c1` [BI00801818], the Kinases covered entry is “CLK1”.
Same read-out and setting: in the case of `CCOc1ccc2c(-c3ccnc(Nc4cc(OC)cc(C(F)(F)F)c4)n3)cnn2n1` [GW807982X] it was “CLK1”; in that of `CNC(=O)c1c(F)cccc1Nc1nc(Nc2cc3c(cc2OC)CCN3C(=O)CN(C)C)nc2[nH]ccc12` [GSK1838705], “CLK1”.

The test system of a further test is CLK2.
As for `CCOc1ccc2c(-c3ccnc(Nc4cccc(C(F)(F)F)c4)n3)cnn2n1` [GW811761X], the Kinases covered entry is “CLK2”.
The same measure, in the same setting: in the case of `NS(=O)(=O)c1ccc(N/N=C2\C(=O)Nc3ccc(C(=O)NCCc4c[nH]cn4)cc32)cc1` [GW300660X] it was “CLK2”.
Still for that read-out and setting: the result for `CCOc1ccc2c(-c3ccnc(Nc4cc(OC)cc(C(F)(F)F)c4)n3)cnn2n1` [GW807982X] reads “CLK2”; that for `COc1ccc2c(-c3ccnc(Nc4cccc(OC(F)(F)F)c4)n3)cnn2n1` [GW810372X], “CLK2”.
Same read-out and setting: the result for `CNC(=O)c1c(F)cccc1Nc1nc(Nc2cc3c(cc2OC)CCN3C(=O)CN(C)C)nc2[nH]ccc12` [GSK1838705] reads “CLK2”.

For the next test, the system named is DDR1.
Take `O=C(Nc1ccccc1)Nc1cccc(Oc2ccc3nccn3n2)c1` [TPKI-39]: the Kinases covered entry is “DDR1”.
`Cc1cn(-c2cc(NC(=O)c3ccc4c(c3)CN(c3cncnc3)C[C@@H]4C)cc(C(F)(F)F)c2)cn1` [D2202-1]: the Kinases covered entry is “DDR1”.
Same read-out and setting: the result for `Cc1ccc(-n2nc(C(C)(C)C)cc2NC(=O)Nc2ccc(OCCN3CCOCC3)cc2)cc1` [BIRB0876BS] reads “DDR1”; that for `CCN1CCN(Cc2ccc(C(=O)Nc3ccc(C)c(Oc4ccc5c(c4)CC(=O)N5)c3)cc2C(F)(F)F)CC1.Cl.Cl` [DDR1-IN-1], “DDR1”.

The test system of a further test is DYRK1A.
As to `CCCNC(=O)c1ccc(Nc2ncc(C(F)(F)F)c(Nc3ccccc3C(C)=O)n2)c(Br)c1` [BI00801818], the Kinases covered result is reported as “DYRK1A”.
The same measure, in the same setting: in the case of `CCC(NN(C)C)=C1C(=O)Nc2ccc(C(C)=O)cc21` [BI00036838] it was “DYRK1A”; in that of `COC[C@@H](C)N[C@H]1CC[C@H](Nc2cc(-c3cccc(NCC4(C#N)CCOCC4)n3)c(Cl)cn2)CC1` [NVP-2], “DYRK1A”.
